Compounds with a hit are over-represented: about 8.8% of the library has one in this group of screens.
IL-1B inflam inh: inflammasome signaling inhibition, IL-1 beta readout. THP-1 LPS/ATP IL-1B secretion, AlphaLISA, 16 h; stronger effect = lower value. activity change, % at 57.5 µM. 4.7% of 360,000 active; in the data active = activity change below about -50%; inconclusive = mostly about -30% to -49%
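THP-1 cells pretreated 1 hr with compounds (up to 57.5 uM final), then stimulated with LPS (250 ng/mL final) plus ATP (1.25 mM final); secreted IL-1B measured by AlphaLISA after 16 hr, decreased signal indicating inhibition.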
HT1080NT lethal: kills 2HG-producing HT-1080-NT fibrosarcoma cells. HT-1080-NT fibrosarcoma viability, CellTiter-Glo ATP luminescence, 48 h. Potency, µM (highest dose often 46.1 µM), for the others: at the top dose activity, negative = less viability, actives largely listed as cytotoxic. 1.6% of 360,000 active. AID 686970;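 also: NT is the 2HG producing partner of a matched IDH1 knockdown line; potency is read from the fitted curve at half-maximal effect; 0% = DMSO-treated cells and -100% = media-only wells without cells; nearly all actives have a fitted effect of over 55% in size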
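Fibrosarcoma NT cells, 750 per well in 5% FBS RPMI, were exposed to compound for 48 hours. Viability: CellTiter-Glo luminescence.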
HT1080 IDH1KD tx: kills HT-1080 cells with IDH1 knockdown. 2% of 360,000 active. HT-1080 IDH1 knockdown viability, ATP luminescence, 48 h. Potency, µM (doses to about 46.1 µM), for inactives: at the highest dose activity, negative = toxicity, hits mostly cytotoxic;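 also: potency is read from the fitted curve at half-maximal effect; 0% = DMSO wells and -100% = cell-free medium wells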
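CellTiter-Glo luminescence after 48 h compound exposure at 37 degrees C of IDH1-knockdown HT-1080 cells in 5% FBS RPMI. %Activity scaled between DMSO wells and cell-free media wells, with curves fitted and assigned curve classes.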
KB-3-1 cytotox: KB-3-1 parental cell cytotoxicity | KB-3-1 viability, CellTiter-Glo ATP luminescence, 72 h | Potency, µM (titrated, usually from 46.1 µM), hits mostly cytotoxic | 1.4% of 400,000 active | AID 1347075; also: potency is read from the fitted curve at half-maximal effect; nearly all actives have a fitted effect of over 60% in size
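72 h, 37 °C compound treatment of KB-3-1 parental cells; CellTiter-Glo added, 10 min, luminescence read. Data corrected against DMSO-only plates and normalized before curve fitting.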
KB-V1 cytotox: kills drug-selected multidrug resistant KB-V1 cells. KB-V1 MDR cells viability, CellTiter-Glo, 72 h. Potency, µM (titrated, usually from 46.1 µM), hits mostly cytotoxic. 3.4% of 400,000 active; also: potency is read from the fitted curve at half-maximal effect; nearly all actives have a fitted effect of over 60% in size
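KB-V1, DMEM (no phenol red) + 10% FBS; cpd pin-transferred, titration series; 72 h, 37 degrees C; CellTiter-Glo, luminescence. Data normalized, curve-fit.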
The depositor's hits bear a star; i = inactive; u = inconclusive; x = no result shown; ! = not confirmed by another sample; [ ] = remark or other dose. Unless noted, calls follow the shape of the dose curve; as a rule, active = well fitted curve in the direction sought with a large enough effect; inconclusive = small, poorly fitted or top-dose-only effect, or another doubt; inactive = no such curve, though single readings can be large; an effect the other way counts as inactive or inconclusive. Unless noted, % is scaled to controls: 0 for no effect and ±100 for the full control effect.

SMILES	IL-1B inflam inh	HT1080NT lethal	HT1080 IDH1KD tx	KB-3-1 cytotox	KB-V1 cytotox
COc1ccccc1N(CC(=O)N/N=C(\C)c1cccc(Br)c1)S(C)(=O)=O	-1	1%	2%	i	21µM*
Cc1ccc(C)c(C(Nc2ccccc2)c2ccc3ccc(C)nc3c2O)c1 (stereo unspecified)	81	u	u	u	u
C=CCCCCCCCCC(=O)Nc1ncccn1	-4	-16%	-2%	i	i
CCOc1ccc(Cl)cc1C1=CC(=O)C[C@H](c2ccc(OC)cc2)C1	74	2.1µM*	4.1µM*	u	4.6µM*
N#CCc1c(C#N)c(N)nc(N2CCN(c3ccc(F)cc3)CC2)c1C#N	-27	-3%	0%	u	12µM*
CCOc1ccc(CCNc2nc3c(c(=O)n(C)c(=O)n3C)n2CC)cc1OCC	2	-1%	6%	15µM*	u
O=C(c1ccc(N2CN(C(=O)c3ccco3)c3nc4ccccc4nc32)cc1)N1CCOCC1	-59*	u	3%[9.24 µM]	i	i
Cc1ccc(C)c(NC(=S)c2ccccn2)c1	-101*	-1%	-14%	i	i
COc1ccc(-c2nc3ccccc3nc2-c2ccc(OC)cc2)cc1	-7	-1%	0%	i	i
O=C(N/N=C/c1cc([N+](=O)[O-])ccc1Cl)c1cnccn1	25	4.1µM*	u	2.6µM*	i
CCC1=C(c2ccc(C)cc2)S(=O)(=O)N=C1N1CCC(C(=O)Nc2ccccc2F)CC1	x	x	x	i	i
CC(=O)NCCNC(=O)C1(C)Cc2c(-c3cccc(C(F)(F)F)c3)ccnc2O1 (stereo unspecified)	23	4%	5%	i	i
CC(C)CC1Nc2ncnc(N3CCN(c4ccccn4)CC3)c2N(Cc2ccc(Cl)cc2)C1=O (stereo unspecified)	-70*!	u	u	u	23µM*!
Cc1ccc(-c2nc3c(C)cc(Br)cn3c2Cc2ccsc2)cc1	46	u	16µM*	u	i
Cc1ccccc1OCCn1c(-c2ccc(Cl)cc2)nc2ccccc2c1=O	x	x	x	i	u
COc1ccc(/C=N/NC(=O)CNC(=O)c2ccncc2)cc1	22	-2%	0%	i	i
COc1cccc(C(=O)C2CN(c3ccccc3)CC2c2ccc(Cl)cc2)c1 (stereo unspecified)	u	-11%	u	i	16µM*
CC(C)=C[C@H]1C[C@H](C)[C@H]2CC[C@H](C)c3c(O[C@@H]4OC[C@@H](O)[C@H](O)C4O)c(O)c(C)c1c32 (stereo partly specified)	-74*	u	u	i	i
CC(=O)O[C@H]1CC(C)(C)C(=C=C/C(C)=C/C=C/C(C)=C/C=C/C=C(C)/C=C/C=C(\C)C(=O)C[C@@]23O[C@]2(C)C[C@@H](O)CC3(C)C)[C@](C)(O)C1	-63*	-9%	-19%	i	i
COc1ccc(NC(=S)N(CCN2CCOCC2)Cc2cc3cc4c(cc3[nH]c2=O)OCCO4)cc1	-61*	-14%	-16%	i	i
CCOc1ccc(NC(=S)NC(=O)/C=C/c2ccc(OC)c(OC)c2)c([N+](=O)[O-])c1	-14	-3%	-7%	i	u
O=C(N/N=C/C(Br)=C/c1ccccc1)c1ccccc1F	-65*	u	u	u	i
Cc1cccc(-c2noc(CCCC(=O)N3CCOCC3)n2)c1	9	13%	3%	i	21µM*
Cc1ccccc1CSCC(=O)Nc1c(C)n(C)n(-c2ccccc2)c1=O	i	1%	3%	i	18µM*
c1ccc(CN2C3=NCCN3c3ccccc32)cc1	9	-1%	0%	i	i
SMILES	IL-1B inflam inh	HT1080NT lethal	HT1080 IDH1KD tx	KB-3-1 cytotox	KB-V1 cytotox
COc1ccc(/C=N/NC(=O)C2COc3ccccc3O2)cc1OC (stereo unspecified)	13	0%	2%	i	i
CC1=CSC2=NC(=O)/C(=C\c3cccn3-c3ccc([N+](=O)[O-])cc3)C(=N)N12	-8	-1%	-9%	i	2.9µM*
CCCCOc1cccc(C2/C(=C(\O)c3ccc4c(c3)OCCO4)C(=O)C(=O)N2CCN2CCOCC2)c1 (stereo unspecified)	23	7%	0%	i	i
COc1ccc(Br)cc1CN1CCC(N2CCCC2)CC1	-67*	-3%	-15%	i	i
COc1cccc2sc(Nc3nc(-c4ccncc4)cs3)nc12	40	2.3µM*	2.3µM*	5.8µM*	8.2µM*
Cc1ccc(C)c(S(=O)(=O)N2CCCOC2CNC(=O)C(=O)NCCc2ccccc2)c1 (stereo unspecified)	i	-5%	-17%	i	u
COc1ccc(-c2nn(-c3ccccc3)cc2/C=N/N2C(=O)CSC2=S)cc1	-106*	25%	2%	u	u
CCCc1c(-c2ccc(Cl)cc2)ncn1Cc1ccccc1OC	-1	u	u	16µM*	18µM*
COC(=O)C1CCN(C2CN(Cc3ccccc3)S(=O)(=O)C2)CC1 (stereo unspecified)	10	19%	19%	i	i
Cc1cccc(-n2ncc3c(NCc4ccccn4)ncnc32)c1	u	1%	-2%	i	i
CCn1c(SCC(=O)Nc2cccc(S(=O)(=O)N(C)c3ccccc3)c2)nnc1C1CC1	4	-8%	-2%	i	21µM*
O=C1C(Cl)=C(N2CCOCC2)C(=O)N1CCc1ccccc1	4	0%	-2%	i	15µM*
CCOC(=O)N1CC=C2C(C#N)=C(N)C(C#N)(C#N)[C@H](c3ccsc3)[C@H]2C1	23	u	u	u	15µM*
O=C(c1ccccc1)N1CCC(c2nc(-c3ccc(S(=O)(=O)N4CCOCC4)cc3)no2)CC1	-15	-2%	-12%	i	u
COc1ccccc1N1CCN(/N=C/C=C/c2ccccc2[N+](=O)[O-])CC1	-17	-5%	1%	i	i
CC1CCN(S(=O)(=O)c2ccc3c(c2)C(=NO)c2cc(S(=O)(=O)N4CCC(C)CC4)ccc2-3)CC1	-89*	1.5µM*	2.6µM*	u	i
CCOC(=O)/C=C/c1ccc2c(c1)S(=O)(=O)N(C1CCCC1)[C@H]2CC(=O)OCC	x	x	x	i	u
CCCCCCCCN1C(=O)[C@H](CC(=O)N2CCCC2)C[C@@]2(C(=O)OC)CCCCC=C12	-17	u	u	i	u
COc1cccc(C(C#N)NCCCNC(C#N)c2cccc(OC)c2OC)c1OC (stereo unspecified)	-7	24%	19%	i	i
CCOc1ccc(N(c2nc(-c3ccc(OC)c(OC)c3)no2)c2nc(-c3ccc(OC)c(OC)c3)no2)cc1	x	x	x	i	u
CC1=C(C(=O)Nc2ccccc2F)C(c2ccsc2)C2=C(CC(C)(C)CC2=O)N1 (stereo unspecified)	41	u	u	u	i
N/C(=N\OC(=O)c1ccccc1)c1ccccn1	4	u	u	i	i
O=C1CCCCC1Nc1ccc2ccccc2c1 (stereo unspecified)	-64*	0%	-15%	u	u
Cc1ccc2c(c1)C1CN(C)CCC1N2C(=O)COc1ccc(N(C)C(=O)C(C)(C)C)cc1 (stereo unspecified)	-76*	-3%	0%	i	i
CCCn1c(SCC(=O)N2N=C3/C(=C/c4ccc(OC)cc4)CCCC3C2c2ccc(OC)cc2)n[nH]c1=O (stereo unspecified)	-25	7.3µM*	12µM*	i	u
